Bioassay records from PubChem.
HCMV inh: qHTS Assay for inhibitors of the human cytomegalovirus (HCMV); HFF cells, HCMV-luciferase reporter, 72 h; hits give low values; activity change, negative = inhibition, % at 57.5 µM; actives 4.5% (n = 410,000); in the data active = activity change below about -60%; inconclusive = no clear call, values can overlap the other calls; inactive = above about -39%
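Two compound doses tested in HFFs infected with HCMV-luciferase, MOI 1 PFU/cell, 72 h at 37C. Lysate luminescence read with OneGlo; data normalized against buffer-only and 10uM Salinomycin inhibitor controls.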
RE007 growth inh: qHTS Assay for Inhibitors of the HIV-1 protein Vpr; S. pombe RE007 Vpr strain, BacTiter-Glo ATP luminescence, 24 h; Potency, µM (titrated, usually from 92.2 µM), without a hit: at the highest dose activity change, negative = less growth, usual class: inhibitors; actives 0.21% (n = 360,000); active = well fitted falling curve with a large enough effect; inconclusive = small, poorly fitted or top-dose-only effect; inactive = no such curve, though single readings can be large or run the other way; also: potency is read from the fitted curve at half-maximal effect; nearly all actives have a fitted effect of over 50% in size
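Fission yeast RE007 carrying one integrated HIV-1 vpr copy, seeded at OD 0.01 in PMG+AL medium with 23 nL pinned compound. Grown 24 h at 30 degrees; viability read by BacTiter-Glo luminescence after 5 min.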
Giardia FBPA inh: qHTS Assay for Inhibitors of Fructose-1,6-bisphosphate Aldolase from Giardia Lamblia | A8B2U2 | purified Giardia FBPA | Potency, µM (series often up to 59.6 µM), without a hit: at the highest dose activity, negative = inhibition, most hits filed as inhibitors | actives 0.71% (n = 290,000); also: potency is read from the fitted curve at half-maximal effect; nearly all actives have a fitted effect of over 55% in size
Target sequence (A8B2U2 whole entry, looked up): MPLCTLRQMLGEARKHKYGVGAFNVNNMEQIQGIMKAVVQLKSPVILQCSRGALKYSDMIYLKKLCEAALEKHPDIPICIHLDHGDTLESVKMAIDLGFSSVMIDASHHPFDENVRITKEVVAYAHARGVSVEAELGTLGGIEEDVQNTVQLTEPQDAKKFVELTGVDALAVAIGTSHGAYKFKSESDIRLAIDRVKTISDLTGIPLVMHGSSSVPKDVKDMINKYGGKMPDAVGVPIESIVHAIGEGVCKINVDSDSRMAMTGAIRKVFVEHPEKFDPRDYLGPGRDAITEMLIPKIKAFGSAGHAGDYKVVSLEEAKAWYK
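Giardia FBPA (40 nM reagent) was preincubated 10 min at RT with compound (up to 57.5 uM final), then substrate plus GAPDH/TPI/NAD/arsenate coupling system with diaphorase/resazurin was added; resorufin fluorescence (525/598 nm) was read after 20 min.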
Sm TGR block: qHTS Assay for the Inhibitors of Schistosoma Mansoni Peroxiredoxins | purified TGR, DTNB reduction, TNB absorbance 405 nm | Potency, µM (highest dose often 114 µM), without a hit: at the highest dose activity change, negative = inhibition, usual class: inhibitors | actives 3% (n = 360,000) | AID 485364, 2010; also: potency is read from the fitted curve at half-maximal effect; nearly all actives have a fitted effect of over 60% in size
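First, TGR (20 nM dispensed) and NADPH were mixed with compound. Second, a 15 min room-temperature incubation followed. Third, further NADPH and then DTNB were added to start the reaction. Finally, TNB absorbance was monitored kinetically.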
Tb PYK inh: qHTS of Trypanosoma Brucei Inhibitors; TbPYK enzyme, Kinase-Glo Plus ATP luminescence, 45 min; AID 624173, 2012; Potency, µM (highest dose often 76.8 µM), for the others: at the top dose activity, negative = inhibition, usual class: inhibitors; actives 0.12% (n = 410,000); also: potency is read from the fitted curve at half-maximal effect; nearly all actives have a fitted effect of over 50% in size
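Readout: single end-point luminescence (Kinase-Glo Plus, 10 min). Reaction conditions were TbPYK/substrate plus 130 uM ADP, 45 min at RT, pH 7.2 TEA buffer. No-enzyme wells served as controls, and data were normalized before concentration-response fitting.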
FMDV antiviral: High Throughput Screening for Foot and Mouth Disease Virus Antivirals. actives 1.2% (n = 410,000). AID 1159524, 2015. FMDV antiviral cell-based qHTS. Potency, µM (titrated, usually from 57.9 µM), for the others: at the highest dose activity change, negative = inhibition, usual class: inhibitors; calls by dose curve; tested in HEK293T cells; also: read-out not given here; potency is read from the fitted curve at half-maximal effect; nearly all actives have a fitted effect of over 45% in size
An asterisk follows results filed as active; ? = inconclusive; · = no result shown; ! = a repeat was not active; [ ] = dose if it differs, or a comment. Most compounds without a hit are left out; they make up all but 7.7% or so of the library. Unless noted, calls follow the shape of the dose curve; as a rule, active = well fitted curve in the direction sought with a large enough effect; inconclusive = small, poorly fitted or top-dose-only effect, or another doubt; inactive = no such curve, though single readings can be large; an effect the other way counts as inactive or inconclusive. % is scaled to controls: 0 for no effect and ±100 for the full control effect.

SMILES | HCMV inh | RE007 growth inh | Giardia FBPA inh | Sm TGR block | Tb PYK inh | FMDV antiviral
COc1ccc(C(=O)N2CCN(c3ncnc4c(-c5ccccc5)nsc34)CC2)cc1 | -6.5 | -4.7% | 10.6% | -2.0% | -13.3% | ?
C=CCN1CC(C(=O)N(CCCN(C)C)C(=O)NCC)CC2c3cccc4[nH]cc(c34)CC21 (configuration not stated) | · | · | 7.0% | · | -8.1% | ·
COc1cccc(-c2nc3ccccc3s2)c1O | 91.9 | -2.7% | -7.8% | · | -10.1% | -36.3%
Cc1cccc(N2C(=O)CC(Cn3nc(C)cc3C)C2=O)c1 (configuration not stated) | 37.4 | -11.6% | 1.0% | 2.3% | -10.0% | 4.5%
CCOC(=O)c1c(C)[nH]c(CCC(=O)Nc2cc(C)cc(C)c2)c1C | 63.3 | · | · | -11.9% | 0.8% | -17.5%
Cc1ccc(C)c(N2CCN(C3(c4ccccc4)C(=O)c4ccccc4C3=O)CC2)c1 | -18.4 | · | · | -1.9% | -1.1% | -12.4%
COC(=O)N1C(=O)[C@](Cc2ccccc2)(c2ccccc2)N1C(=O)OC | 4.3 | 1.6% | 4.3% | 3.55µM* | -0.7% | ?
O=C1CC(c2ccccc2)Cc2[nH]c(=O)c(-c3nc(-c4ccc(F)cc4)cs3)cc21 (configuration not stated) | 16.8 | · | · | -1.3% | 7.8% | -19.6%
CCOC(=O)C1(CCc2ccccc2)CCN(Cc2ccc(OC)cc2)CC1 | 7.7 | 4.2% | 0.1% | 6.3% | 0.6% | -8.2%
COc1ccc(N2C(=O)CC(Nc3ccc(C)cc3)C2=O)cc1 (configuration not stated) | -4.9 | -8.7% | -1.7% | -5.2% | 5.3% | 4.3%
C[n+]1c2cc(N)ccc2cc2ccc(N)cc21 (tested in a mixture with another compound) | · | · | · | · | · | -7.1%
COc1ccc(-c2n[nH]c(C)c2-c2ccc(Cl)cc2)c(O)c1 | ? | ? | -11.6% | -20.4% | -11.1% | ?
CC(=S)/C=C1\Sc2ccccc2N1C | -23.4 | ? | -8.0% | -23.2% | ? | ·
CCCC/C=C/[C@H](C)[C@@](C)(COC(=O)c1ccc(Br)cc1)Cc1ccccc1 | · | · | 4.4% | · | · | ·
CCOC(=O)c1ccc(N2C(=O)CC(N3CCC(O)(c4ccc(Cl)cc4)CC3)C2=O)cc1 (configuration not stated) | -20.2 | ? | 4.3% | 22.4µM* | -2.2% | ?
N#Cc1cccc(-c2cncnc2-n2ccnc2)c1 | · | · | -12.6% | · | · | -14.5%
CCN(CC)CCCNC(=O)C(C)n1nc(C)n2c(cc3occc32)c1=O (configuration not stated) | 11.8 | · | · | 11.1% | 0.6% | -6.3%
COc1ccc(CN2CCN(Cc3ccc(Br)cc3)CC2)c(OC)c1OC | -68.0* | -16.1% | ? | 4.8% | -7.1% | ?
O=C(CC(NC(=O)C(F)(F)F)c1ccccc1)Nc1nnc(CCc2ccccc2)s1 (configuration not stated) | -64.7* | -13.3% | 0.8% | -19.1% | -18.6% | -17.3%
Cc1ccc(S(=O)(=O)N(C)C)cc1-n1c(SCC(=O)Nc2ccccc2)nc2ccccc2c1=O | -71.8* | -5.1% | -1.2% | -4.7% | -0.4% | -21.3%
O=C(CSc1nnc(-c2cccnc2)n1Cc1ccco1)NCc1ccc2c(c1)OCO2 | -30.1 | -1.6% | -1.9% | 44.7µM* | 7.2% | 3.5%
CCOC(=O)N1CCN(Cc2nc3ccc([N+](=O)[O-])cc3c(=O)n2-c2ccc(OC)cc2OC)CC1 | 60.8 | 1.2% | -3.9% | 39.8µM* | 0.1% | -3.4%
O=C(Nc1ccccc1)c1nc[nH]c1C(=O)O | -19.2 | · | · | ? | -1.9% | -1.8%
CC(C)c1ccc(C(=O)CC2(O)C(=O)N(CCc3ccccc3)c3ccc(Cl)cc32)cc1 (configuration not stated) | -105.2* | · | · | -3.8% | 0.9% | 1.6%
CCOC(=O)c1ccccc1NC(=O)CN1C(=O)CCS(=O)(=O)c2ccccc21 | -9.6 | -0.6% | 5.6% | 39.8µM* | 3.4% | 53.8%
SMILES | HCMV inh | RE007 growth inh | Giardia FBPA inh | Sm TGR block | Tb PYK inh | FMDV antiviral
COc1cccc(CNC(=O)c2ccc(NC(=O)N3CCCCc4ccccc43)cc2)c1OC | -1.7 | · | · | 6.8% | 0.6% | -29.3%
CCN(C(=O)C1CCN(c2nc(-c3ccc(OC)cc3)no2)CC1)c1ccc(OC)cc1 | -73.0* | 11.8% | -12.7% | 7.7% | -9.7% | ?
COc1ccc(-c2cc(NC=O)c3ncc(-c4cccc(OC)c4)n3c2)cc1 | -14.0 | 6.3%[18.4 µM] | · | · | -12.4% | -16.1%
COC(=O)c1cc(NC(=O)C(C)c2ccc(CC(C)C)cc2)ccc1O (configuration not stated) | -79.4* | -5.2% | -11.3% | 0.0% | 3.1% | -4.8%
COc1ccc(C(=O)NN/C(C)=C/C(=O)c2ccccc2)cc1 | 17.8 | -3.0% | 6.2% | 8.8% | 1.1% | -4.2%
Cc1cc(-c2ccc(C)c(S(=O)(=O)NCCc3ccc(S(N)(=O)=O)cc3)c2)on1 | -63.9*! | 1.9% | · | 4.6% | 6.0% | 34.2%
OC[C@@H]1CN(Cc2ccc(-c3ccccc3)cc2)C[C@H](n2cnc3c(NCc4ccncc4)ncnc32)O1 | -91.4* | -10.8% | · | · | 0.2% | -4.0%
COc1cc(=O)n2c(c1C(=O)NCc1ccco1)CCN(Cc1cccc(C)n1)CC2 | · | · | · | · | · | -3.2%
Cc1ccc(N(Cc2cc(=O)[nH]c3ccccc23)C(=O)CCl)c(C)c1 | -97.4* | 5.6% | 5.9% | 12.6µM* | -12.5% | 35.5µM*
CCCCCCn1cnc2c(c1=O)c1nc3ccccc3nc1n2/N=C/c1ccco1 | -7.6 | -3.8% | -25.9% | 14.1µM* | 6.6% | -21.7%
COc1cc(CNCc2ccncc2)cc(Br)c1OCc1ccccc1F | -90.3* | -11.8% | -28.1% | -7.7% | -5.1% | 31.6µM*
Cc1oc(-c2ccccc2F)nc1CS(=O)(=O)CC(=O)N1CCN(c2ccccc2)CC1 | -18.5 | -3.9% | 1.0% | -11.5% | 0.0% | 25.1µM*
CCOc1ccc(N2C(=O)CC(N3CCc4ccccc43)C2=O)cc1 (configuration not stated) | 8.3 | 4.9% | 7.2% | -1.7% | -20.9% | 0.9%
COc1cc(-c2nc(C)cnc2C)cc2c1OCCN(C(=O)Cn1nc(-c3ccccc3)c3ccccc3c1=O)C2 | · | · | · | · | · | 2.6%
CC(C)c1ccc(-c2noc(SCC(=O)N3CCCCC3)n2)cc1 | 17.9 | · | · | 14.6% | -4.5% | 5.9%
O=c1[nH]c2cc3c(cc2cc1C(c1nnnn1C1CCCC1)N1CCSCC1)OCCO3 (configuration not stated) | -79.2* | 13.8% | -7.6% | -14.2% | 3.3% | 6.1%
O=C(O)CC1NC(=S)N(c2ccccc2)C1=O (configuration not stated) | 4.3 | 3.7% | -1.4% | -21.8% | -11.3% | 4.6%
C[n+]1c2cc(N)ccc2cc2ccc(N)cc21 | -99.0* | ? | ? | · | -1.4% | ?
